# Measured values as given in PubChem BioAssay AID1159524 (National Center for Advancing Translational Sciences (NCATS), 2015).
# Among all 410,000 compounds or so, about 5,100 (1.2%) were called active. About 8% were inconclusive and are not listed. Calls come from the whole dose curve; tested in HEK293T cells. What follows is part of a selection rich in actives, with near analogues and random picks from the rest. Entries that show only a call come without a potency.
# Experiment: High Throughput Screening for Foot and Mouth Disease Virus Antivirals; note: read-out not given here; nearly all actives have a fitted effect of over 45% in size
# Details: FMDV antiviral cell-based qHTS; series mostly up to 57.9 µM
# Potency is the fitted concentration of half-maximal effect.
row,SMILES,Potency
1,Cc1cccc2c3c(ccc12)C1=C(C(=O)C3=O)C(C)CO1 (stereo unspecified),inactive
2,CCOC(=O)CSc1nc2ccc(C)cc2n2cnnc12,inactive
3,O=C(Nc1cccc(F)c1)N1CC2(CCN(C(=O)c3cnccn3)CC2)C1,inactive
4,CCN1CCc2nc3sc(C(=O)Nc4ccccc4OC(F)(F)F)c(N)c3cc2C1,inactive
5,Cn1cnc([N+](=O)[O-])c1Sc1ccccc1,28.2 µM (active)
6,O=c1ccn([C@@H]2O[C@H](COP(=O)(O)OP(=O)(O)OP(=O)(O)O)[C@@H](O)[C@H]2O)c(=O)[nH]1,inactive
7,O=C(c1ccco1)N1CCC2(CC1)CCN(c1ncccn1)CC2,inactive
8,Oc1ccc2c(c1)OCC1c3cc4c(cc3OC21)OCO4 (stereo unspecified),inactive
9,CCc1ccc(NC(=O)CN2C(=O)C(c3ccccc3)=NC23CCCCCC3)cc1,inactive
10,COc1cc(/C=C/c2ccc(/C=C/c3cc(OC)c(OC)c(OC)c3)cc2)cc(OC)c1OC,22.4 µM (active)
11,CCn1c2ccccc2c2cc(NC(=O)COc3ccc(C)cc3C)ccc21,inactive
12,Cc1nc2ccn(Cc3cccs3)c(=O)c2cc1C(=O)NCc1ccc(Cl)cc1,inactive
13,COc1ccc(-c2nc3cnc(Oc4ccccc4)nc3n(Cc3cccs3)c2=O)cc1,inactive
14,CCc1cc2c(SCC(=O)Nc3ncc(Cl)c(C)c3Cl)ncnc2s1,inactive
15,O=C(c1csnn1)N1CCC2(CCN(Cc3nccs3)CC2)CC1,inactive
16,CCCCN1CC(c2nc3ccccc3n2CCCCOc2ccc(C)cc2C)CC1=O (stereo unspecified),39.8 µM (active)
17,Cc1cc(N2C(=O)c3ccc(C(=O)NCc4ccccc4)cc3C2=O)no1,inactive
18,CCOc1ccccc1NC(=O)C1=C(C)Nc2ncnn2C1c1ccc(NC(C)=O)cc1 (stereo unspecified),inactive
19,O=S(=O)(c1ccccc1)N1CCC2(CC1)CN(Cc1nccs1)C2,inactive
20,CCOC(=O)c1c(NC(=O)COc2cc(C)ccc2C(C)C)sc(C)c1C,inactive
21,CC(C)C1=CC2=CC[C@@H]3[C@](C)(CO)CCC[C@]3(C)C2CC1 (stereo partly specified),inactive
22,Cc1cc(C)c2oc(-c3cccc(NC(=O)c4cccc(F)c4)c3C)nc2c1,inactive
23,CC(C)c1cc(C(=O)N2CCOc3ccc(CN4CCC(Oc5cccnc5)CC4)cc3C2)n[nH]1,inactive
24,O=C(CSc1nccn1Cc1ccc(F)cc1)NCc1ccccc1,inactive

row,SMILES,Potency
1,O=C1C(c2ccccn2)=[N+]([O-])c2ccccc21,inactive
2,CCOC(=O)c1cc2c(=O)n3ccccc3nc2n(CC2CCCO2)c1=NC(=O)c1ccccc1F (stereo unspecified),inactive
3,COc1cccc(Cn2c(=O)cnc3cncnc32)c1,inactive
4,Cc1ccc(-c2ccc(C(=O)N3CCc4nnc(CNC(=O)c5ccccc5)n4CC3)cc2)cc1,inactive
5,Cc1cc2ccccc2n1CCNC(=O)c1ccc(F)cc1,inactive
6,N[C@@H](C(=O)O)c1ccc(P(=O)(O)O)cc1,inactive
7,O=C(c1ccccc1Oc1ccccc1)N1CCN(c2ccc(F)cc2)CC1,inactive
8,COc1ccc(NC(=O)Cn2c(=O)n(Cc3ccc(C(=O)NCc4ccccc4Cl)cc3)c(=O)c3ccccc32)cc1,inactive
9,Cc1ccc2nc(COc3ccc(N(C)S(=O)(=O)c4ccccc4)cc3)cc(=O)n2c1,31.6 µM (active)
10,c1ccc(CNc2ncncc2-c2cccnc2)cc1,inactive
11,CCS(=O)(=O)N(C)[C@@H]1c2cc(C#N)ccc2OC(C)(C)[C@H]1O,inactive
12,O=C(O)CCn1cc(/C=C/C(=O)c2ccc(Cl)cc2)c(-c2cccc(Br)c2)n1,25.1 µM (active)
13,CC(C)c1cnc(NC(=O)Cc2ccccc2)s1,inactive
14,COc1cccc(C(=O)N(Cc2cccc(Cl)c2)Cc2ccco2)c1,inactive
15,COc1ccc(OCc2ccc(-c3nc(C#N)c(N4CCN(c5ccccc5)CC4)o3)o2)cc1,inactive
16,COc1cc(Cl)c(C)cc1Nc1nnc(-n2nc(C)cc2C)c2ccccc12,inactive
17,N#CCCn1c(=O)c(-c2cc(F)cc(F)c2)nc2cnc(Oc3ccccc3)nc21,inactive
18,CCOc1ccc(C)cc1S(=O)(=O)NC1CCCCCC1,inactive
19,N#CCCn1cnc2ccccc21,inactive
20,COc1cccc(Nc2ncc3ncc(=O)n(C4CC4)c3n2)c1,inactive
21,COCc1[nH]nc2c1C(C1C=CCCC1)C(C#N)=C(N)O2 (stereo unspecified),31.6 µM (active)
22,CC(=O)c1ccc(NC(=O)c2ccc3c(Cl)c4c(nc3c2)CCCC4)cc1,22.4 µM (active)
23,O=C(Oc1cc(OC(=O)c2ccccc2)c2c(c1)OC(c1ccc(OC(=O)c3ccccc3)c(OC(=O)c3ccccc3)c1)[C@@H](OC(=O)c1ccccc1)C2)c1ccccc1 (stereo partly specified),inactive
24,COC(=O)CCNc1ccc2c(c1)OCCO2,11.2 µM (active)

row,SMILES,Potency
1,Cc1c(NC(=O)C(C)(C)C)cccc1-c1nc2ccccc2s1,inactive
2,O=C(Nc1cc(C(=O)Nc2ccc(S(=O)(=O)O)cc2)cc(C(=O)Nc2ccc(S(=O)(=O)O)cc2)c1)Nc1cc(C(=O)Nc2ccc(S(=O)(=O)O)cc2)cc(C(=O)Nc2ccc(S(=O)(=O)O)cc2)c1,inactive
3,CC(OC(=O)CN1C(=O)C2CCCCC2C1=O)C(=O)Nc1ncc(Cl)cc1Cl (stereo unspecified),inactive
4,c1ccc2c(Nc3ccncc3)nc(-c3ccoc3)nc2c1,inactive
5,Cc1ccc(S(=O)(=O)N(C)CC(=O)NCCc2c[nH]c3ccccc23)cc1,15.8 µM (active)
6,COc1ccc(CN(C)CCn2cc(C(=O)N3CCSCC3)nn2)cc1C,inactive
7,COCCn1c(=O)c(-c2cc(F)cc(F)c2)nc2cncnc21,inactive
8,CCc1ccc(CNC(=O)c2ccc(CS(=O)c3ccc(Br)cc3)o2)cc1 (stereo unspecified),inactive
9,COCCn1c(=O)c(-c2ccccc2)nc2cnc(N3CCOCC3)nc21,inactive
10,O=c1c2ccccc2nc(/C=C/c2ccco2)n1-c1ccccc1O,inactive
11,COc1ccc(N2CCN(C(=O)CSc3nnc4ncccn34)CC2)cc1,inactive
12,CCOC(=O)/C(=C\c1ccc([N+](=O)[O-])cc1)C(=O)c1cc(C(C)=O)c(Nc2ccccc2)s1,15.8 µM (active)
13,CCN1CCN(Cc2c(O)ccc3oc(C)c(C(=O)Nc4ccc(C)cc4C)c23)CC1,inactive
14,Cc1ccn2c(c1)nc(=O)c1cc(S(=O)(=O)N3CCC(C)CC3)ccc12,11.2 µM (active)
15,c1ccc2c(c1)C(=NC1CCCCC1)NC2=NC1CCCCC1,15.8 µM (active)
16,NS(=O)(=O)c1ccc(CCNC(=O)c2ccc(Cl)c(S(=O)(=O)N3CCCCCC3)c2)cc1,14.1 µM (active)
17,Cc1c(S(=O)(=O)O)oc2c1C(=O)C(=O)c1c-2ccc2c1CCCC2(C)C,inactive
18,CC(C)(C)OC(=O)NNc1c2ccccc2nc2ccccc12,20 µM (active)
19,COCCN(C(=O)CCC(=O)Nc1ccccn1)C(C(=O)NCCC(C)C)c1ccc(OC)cc1 (stereo unspecified),inactive
20,CCCOc1cccc(C(=O)Nc2cccc(NC(=O)c3ccc(C(C)(C)C)cc3)c2)c1,inactive
21,COc1ccc2c(CN3CCN(S(=O)(=O)c4cccs4)CC3)cc(=O)oc2c1,39.8 µM (active)
22,CCSc1ncc(Cl)c(C(=O)Nc2c(C(=O)c3ccccc3)oc3ccccc23)n1,inactive
23,C#Cc1cc(N2CCN(C(=O)c3ccoc3)CC2)n2nc(-c3cccc(Cl)c3)cc2n1,11.2 µM (active)
24,Cc1ccc(COC(=O)CN2C(=O)NC3(CCCC3)C2=O)cc1,inactive

row,SMILES,Potency
1,C/C=C(\C)C(=O)OC1C(OC(=O)C2(C)OC2C)c2cc3ccc(=O)oc3cc2OC1(C)C (stereo unspecified),inactive
2,Cc1ccc(-c2cn3cc(C)ccc3n2)cc1,8.91 µM (active)
3,COc1ccc(CNC(=O)/C(C#N)=C/c2cccc(OC)c2OC)cc1,22.4 µM (active)
4,CN(NC(=O)c1ccccc1F)c1nc(C(F)(F)F)nc2ccccc12,inactive
5,COCCNC(=O)c1ccc2c(c1)N=C(C)c1cc(C)ccc1S2,inactive
6,O=C(NCCc1ccc(F)cc1)c1ccc(S(=O)(=O)N2CCCCC2)cc1,inactive
7,OCC1CCCN(c2nc3cc4c(cc3cc2CNCc2cccs2)OCO4)C1 (stereo unspecified),inactive
8,O=C(O)C1CCN(c2ncnc3ccc(-c4ccccc4C(F)(F)F)cc23)CC1,inactive
9,CC(=O)OC1C2(CC3N4C(=O)C5(CO)SSC4(CC31O)C(=O)N5C)OC(C)C(C)(C)C2=O (stereo unspecified),2 µM (active)
10,O=C(c1ccncc1)N1CCC2(CCCN(C(c3ccccc3)c3ccccc3)C2)CC1,inactive
11,CC(C)CCOc1ccc(C(=O)C[N+]2(C)CCOCC2)cc1,inactive
12,CCC(CC)C(=O)N1CCc2cc(OC)c(OC)cc2C1COc1ccc(F)cc1 (stereo unspecified),inactive
13,CC(=O)Nc1cc(C(=O)NCc2ccc(F)cc2Cl)ccc1Sc1ccc(Cl)cc1,inactive
14,Cc1ccc(S(=O)(=O)c2cn(Cc3ccccc3)c3cc(N4CCCC4)c(F)cc3c2=O)c(C)c1,inactive
15,Cc1cc(C)nc(S/C=C/C(=O)c2ccccc2)n1,12.6 µM (active)
16,Cc1cnc(CNc2cc(-c3c(C)noc3C)ncn2)cn1,inactive
17,O=c1c(O)c(-c2ccc(O)cc2)oc2ccccc12,inactive
18,O=C(c1ccc2c(c1)N(Cc1ccccc1)C(=O)c1ccccc1S2(=O)=O)N1CCCC1,inactive
19,Cc1nn(Cc2ccc(F)cc2)c(C)c1NC(=O)c1noc2c1CCc1ccccc1-2,31.6 µM (active)
20,O=C(CSc1ccccc1)Nc1cc(Cl)ccc1Oc1ccccc1,inactive
21,CCc1cnc2c(c1SCC(=O)c1ccccc1)c(=O)n(C)c(=O)n2C,inactive
22,O=c1ccc2c(-c3ccccc3S(=O)(=O)O)c3ccc(O)c(O)c3oc-2c1O,7.08 µM (active)
23,CCCCOC(=O)CNc1nnc(SCC(=O)OCC)[nH]c1=O,39.8 µM (active)
24,COc1ccc(N)cc1NC(=O)CN1CCOCC1,inactive
